Compound activity (PubChem BioAssay)
In the library only some 21% were active in any assay of this set; here they are far more common.
TDP1 cell CPT: growth inhibition of DT40 Tdp1-/-;hTDP1 cells with camptothecin (screen for TDP1 inhibitors) | chicken DT40 Tdp1-/-;hTDP1 cells + 20 nM CPT, ATP luminescence, 48 h | Potency, µM (series often up to 46.2 µM), without a hit: at the top dose activity change, negative = growth inhibition, hits mostly inhibitors | 12% of 420,000 active | AID 686979; further: potency means the concentration at half of the fitted maximal effect; on the % scale 0 is the no-effect control and ±100 the full control effect; nearly all actives have a fitted effect of over 55% in size
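Chicken DT40 Tdp1-/- cells stably complemented with human TDP1 were seeded at 400 cells/well in medium containing 20 nM camptothecin, exposed to pin-transferred compounds, and grown at 37 °C for at least 48 hr. Viability was read as ATP luminescence.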
DRD3 agonist: D3 dopamine receptor (human) agonism | D3R DiscoveRx beta-arrestin cells, luminescence, 90 min | 0.58% of 410,000 active | P35462 | max activation, %; in the data active means max activation above about 30%; further: 0% is about no effect
Target sequence (P35462 whole entry, looked up): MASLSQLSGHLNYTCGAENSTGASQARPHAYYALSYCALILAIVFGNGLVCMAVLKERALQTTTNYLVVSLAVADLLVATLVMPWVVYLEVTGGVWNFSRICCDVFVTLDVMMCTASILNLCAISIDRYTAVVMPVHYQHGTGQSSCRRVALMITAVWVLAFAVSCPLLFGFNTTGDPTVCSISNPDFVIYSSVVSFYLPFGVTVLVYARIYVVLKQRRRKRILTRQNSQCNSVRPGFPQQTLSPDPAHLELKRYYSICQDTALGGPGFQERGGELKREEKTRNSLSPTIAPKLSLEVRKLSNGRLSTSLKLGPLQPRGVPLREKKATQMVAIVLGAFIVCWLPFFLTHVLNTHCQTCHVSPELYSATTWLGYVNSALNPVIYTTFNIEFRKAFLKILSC
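Agonist-mode cell screen: cells plated at 1500/well and incubated overnight at 37 °C, then exposed to library compounds for 90 min at 37 °C. Detection reagent was added for 30–60 min at room temperature, and luminescence was read.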
ClpP mod: qHTS Assay for Activators of ClpP. AID 651965, 2013. ATP-dependent Clp protease proteolytic subunit (Bacillus subtilis (strain 168)), P80244. 1.9% of 340,000 active. purified B. subtilis ClpP, FRET peptide cleavage, 20 min. Potency, µM (top dose mostly 57.5 µM), without a hit: top-dose activity change, negative = active; active means well fitted falling curve with a large enough effect; inconclusive means small, poorly fitted or top-dose-only effect; inactive means no such curve, though single readings can be large or run the other way; further: potency means the concentration at half of the fitted maximal effect; the source files actives as falling curves though it sought activators and does not explain the sign; nearly all actives have a fitted effect of over 65% in size
Target sequence (P80244 whole entry, looked up): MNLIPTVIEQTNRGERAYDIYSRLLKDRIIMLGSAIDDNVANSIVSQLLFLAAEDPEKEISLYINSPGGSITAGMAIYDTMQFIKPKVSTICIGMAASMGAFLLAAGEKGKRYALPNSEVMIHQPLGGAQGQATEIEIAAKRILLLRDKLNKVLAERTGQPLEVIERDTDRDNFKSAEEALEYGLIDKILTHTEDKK
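Purified B. subtilis ClpP, 10 microg/mL final in Tris/HCl pH8 with KCl, BSA, glycerol and Tween-20, cleaved an Abz/nitrotyrosine-quenched decapeptide. Fluorescence (ex 320, em 430) was read at 0 and 20 min at room temperature. Delta was normalized to 5.8 microM ADEP and DMSO/no-enzyme controls.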
TDP1 cell noCPT: qHTS for Inhibitors of human tyrosyl-DNA phosphodiesterase 1 (TDP1): qHTS in cells in absence of CPT; Potency, µM (series often up to 46.2 µM), for the others: at the top dose activity change, negative = growth inhibition, most hits filed as inhibitors; 15% of 420,000 active; DT40 Tdp1-/- hTDP1 cells, no CPT, ATP luminescence, 48 h; further: potency means the concentration at half of the fitted maximal effect; on the % scale 0 is the no-effect control and ±100 the full control effect; nearly all actives have a fitted effect of over 55% in size
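Stably hTDP1-transfected Tdp1-null chicken DT40 cells were treated with library compounds minus camptothecin and grown for at least 48 hr at 37 °C, after which cellular ATP was quantified by luminescence.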
IL1B secr inh: blocks inflammasome-driven IL-1 beta release. THP-1 LPS/ATP IL-1B secretion, AlphaLISA, 16 h; active compounds read low. activity change, % at 57.5 µM. 4.7% of 360,000 active; in the data active means activity change below about -50%; inconclusive means mostly about -30% to -49%; further: on the % scale 0 is the no-effect control and ±100 the full control effect
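Secreted IL-1B measured by AlphaLISA bead assay after 16 h compound exposure of THP-1 cells; compounds (final up to 57.5 uM) added 1 h before LPS (250 ng/mL) and ATP (1.25 mM) stimulation; lower signal means less secretion.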
D3 antag: antagonists of human D3 dopamine receptor. D3R cells, DiscoveRx beta-arrestin luminescence, antagonist mode; active compounds read low. P35462. 2.5% of 360,000 active. max response, negative = inhibition, %; in the data active means max response below about -50%; inconclusive means no clear call, values can overlap the other calls; further: on the % scale 0 is the no-effect control and ±100 the full control effect
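Cells expressing the human receptor were seeded at 1500 cells/well, incubated overnight at 37 degrees C in 5% CO2, then exposed to library compounds with dopamine controls for 90 minutes at 37 degrees C before luminescent detection.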
Active calls of the source: *; i = inactive; ? = inconclusive; / = no result shown; [ ] = dose if it differs, or a comment. Unless noted, the call rests on the fitted dose curve; in most records, active means well fitted inhibition curve with a large enough effect; inconclusive means small, poorly fitted or top-dose-only effect; inactive means flat fitted curve, though single readings scatter.

SMILES | TDP1 cell CPT | DRD3 agonist | ClpP mod | TDP1 cell noCPT | IL1B secr inh | D3 antag
Cc1ccccc1-c1cc2nc(NCc3ccccc3)n(C)c(=O)c2s1 | 9.2µM* | -9.8 | -19.7% | ? | -24.9 | 0.0
CC1CCCC(C)N1C(=O)COC(=O)c1n[nH]c(=O)c2ccccc12 (centres undefined) | 11.0% | 5.7 | -1.0% | -4.7% | 24.5 | 26.7
Cc1cc(NC(=O)C(C)Sc2nnc(NCc3ccco3)s2)no1 (centres undefined) | -20.3% | -1.0 | 0.9% | 0.1% | 1.0 | 0.6
CCc1cccc(N=c2c([N+](=O)[O-])nn(-c3ccc(Cl)cc3)n2O)c1 | 20.6µM* | 1.3 | 1.7% | ? | 5.3 | 50.2
O=C(NN=C1CCCCCCC1)c1ccc2ccccc2n1 | ? | 1.5 | / | -19.7% | 54.9 | -13.6
Cc1ccc(-c2cc(=O)[nH]c3ccccc23)cc1 | 9.2µM* | -3.7 | -9.3% | 7.31µM* | -3.5 | 2.7
NS(=O)(=O)c1ccc(NC(=O)Nc2ccc3c(c2)OCO3)cc1 | 4.4% | 1.1 | -2.9% | 2.9% | i | -18.1
COc1ccc(S(=O)(=O)N2CCC(C(=O)Nc3cc(C(F)(F)F)ccc3Cl)CC2)cc1 | ? | -13.0 | -3.3% | 16.4µM* | / | /
CC(=O)N1c2ccc(C)cc2C(c2ccccc2)CC1C (centres undefined) | ? | -7.2 | / | ? | -55.4* | -19.3
Cc1ccc(S(=O)(=O)n2ccc3c(OCCOCCSCC(NC(=O)OC(C)(C)C)C(=O)O)cccc32)cc1 (centres undefined) | -0.9% | 11.6 | -0.4% | ? | 41.7 | 9.9
CCOC(=O)CNS(=O)(=O)c1cc(-c2n[nH]c(=O)c3ccccc23)ccc1C | ? | -0.1 | 0.1% | -15.0% | / | 1.0
Cc1cc(C)c(C)c(OCCOCCNCc2ccccc2)c1 | ? | -5.1 | -0.7% | 18.4µM* | ? | -12.9
CN(C)CCCNc1oc(-c2ccccc2)nc1C#N | -2.1% | -10.8 | -0.9% | -15.7% | -15.7 | 23.9
Cc1cc(NC(=O)C(C)Oc2ccc(Cl)cc2Cl)no1 (centres undefined) | -4.5% | -2.1 | / | -22.8% | -1.7 | -9.9
CCOC(=O)c1ccc(N2C(=O)c3n[nH]c(-c4ccco4)c3C2c2cccc(O)c2)cc1 (centres undefined) | 20.6µM* | -8.1 | 0.4% | 20.6µM* | / | /
CCOc1ccc(C(=O)C(CN2CCOCC2)c2ccccc2)cc1 (centres undefined) | 3.26µM* | -8.3 | 0.3% | 3.26µM* | -95.0* | -6.6
O=C(CSc1nc(C2CC2)nc2ccccc12)N1c2ccccc2Sc2ccc(C(F)(F)F)cc21 | 8.2µM* | -5.1 | 3.1% | 23.1µM* | ? | 19.1
CCc1ccc(-c2cc(C(F)(F)F)n3nc(C(=O)Nc4c(C)nn(Cc5ccccc5Cl)c4C)cc3n2)s1 | ? | 0.5 | ? | ? | -3.7 | 21.4
O=c1c2ccccc2sc2c(CO)ccc(NCCN3CCCCC3)c12 | 0.411µM* | -25.9 | -0.6% | 0.92µM* | -101.3* | ?
O=S(=O)(N/N=C/c1ccc(Cl)cc1)c1ccc(Cc2ncc(C(F)(F)F)cc2Cl)s1 | -25.3% | 3.4 | 0.0% | ? | 15.8 | -73.4*
O=C(C[n+]1cc2ccccc2c2ccccc21)c1ccccc1 | ? | -10.4 | 25.1µM* | ? | -7.7 | 43.5
CCC(C)Nc1nc(N)c([N+](=O)[O-])c(N2CCCCCC2)n1 (centres undefined) | ? | -0.4 | -3.2% | 2.59µM* | ? | -17.5
Cc1ccc(C)c(-n2c3nc(=O)[nH]c(=O)c-3cc3c(C)nn(-c4ccccc4)c32)c1 | -1.9% | -2.0 | 3.8% | 10.0% | / | /
CCOc1ncccc1C(=O)NCCCSc1ccccc1 | -23.4% | 6.7 | -6.1% | ? | -8.3 | -6.9
Cc1ccc(S(=O)(=O)n2ccc3c(OCCOCCNCc4ccc(F)cc4)cccc32)cc1 | ? | -23.5 | -0.3% | 18.4µM* | -88.5* | -7.7
SMILES | TDP1 cell CPT | DRD3 agonist | ClpP mod | TDP1 cell noCPT | IL1B secr inh | D3 antag
COC(=O)C1=C(C)NC(=O)/C1=C\c1cc(C)n(-c2ccccc2F)c1C | 1.9% | 2.7 | / | ? | -113.7* | -13.4
COc1ccccc1CNC(=O)CN(C)S(=O)(=O)c1cccc2cccnc12 | -3.2% | 1.8 | / | -17.4% | 4.3 | -3.8
O=C(CN1C(=O)S/C(=C\c2ccc(Cl)cc2)C1=O)NC1C=CS(=O)(=O)C1 (centres undefined) | 5.17µM* | -2.2 | -1.3% | ? | -68.7* | 19.1
CC(C)(C)c1cc[n+](C2=C([O-])c3ccccc3C(=O)/C2=N\S(=O)(=O)c2cccs2)cc1 | 2.31µM* | -8.2 | -2.4% | 4.61µM* | -87.8* | -27.8
CN1C(=O)Cc2cc(S(=O)(=O)CCC(=O)N3CCN(c4ccc(Cl)cc4)CC3)ccc21 | 20.6µM* | 0.5 | 0.5% | 14.6µM* | / | /
O=c1cccc2c1c1cc[nH]c3ccc(=O)n2c31 | 9.2µM* | 4.6 | 2.4% | 18.4µM* | -71.8* | -1.3
Cc1ccc(C)c(CN2C(=O)c3ccccc3S(=O)(=O)c3ccc(C(=O)N(C)C4CCCCC4)cc32)c1 | ? | -6.4 | -2.6% | 20.6µM* | / | /
Cc1cc(C)cc(NC(=S)N2CCC(NC(=O)c3ccccc3C)CC2)c1 | -10.6% | 15.5 | / | -18.6% | -4.8 | 5.8
CCNc1ncc2nc(-c3cc(F)cc(F)c3)c(=O)n(-c3ccc(OC)cc3)c2n1 | 7.0% | / | / | -7.6% | / | /
Cc1nc2oc3c(NCc4ccccn4)ncnc3c2c2c1COC(C)(C)C2 | -24.4% | -38.8 | 38.9% | ? | -28.8 | -12.9
O=c1c2c([nH]c3ccccc13)CCCCCC2 | 23.1µM* | 1.5 | -18.8% | 16.4µM* | 30.4 | 9.0
CCN(C(=O)CSc1nccn1C)c1cccc2ccccc12 | 20.6µM* | 6.0 | -1.5% | 10.3µM* | 58.5 | 51.0
COC(=O)C1=C(CCc2ccccc2)NC(=O)NC1c1ccc(C#N)cc1 (centres undefined) | -4.2% | 20.8 | -2.4% | 2.9% | -16.9 | 3.9
COc1ccc(C(=O)N2CCN(C(=O)Cc3ccccc3)CC2)cc1 | -2.9% | 4.1 | / | -5.4% | 0.0 | -23.4
CCOc1ccc(NC(=O)CSc2nnc(C3CC3)n2C)cc1S(=O)(=O)N1CCCCC1 | -15.3% | -1.8 | -0.6% | -3.0% | 14.3 | -12.1
Cc1ccc(CNS(=O)(=O)c2ccc3c(c2)NC(=O)CS3)cc1 | ? | -13.1 | -0.8% | 14.6µM* | 19.9 | -13.8
Nc1nonc1-c1noc(-c2ccccc2)n1 | 2.7% | -3.8 | -0.3% | 0.8% | -5.2 | -63.3*
COc1cc2c(cc1O)-c1ccccc1CN(C)C2 | 19.2%[9.04 µM] | / | / | 2.7%[9.04 µM] | / | /
Cc1cc2nc(N3C(=O)CNC3=S)sc2cc1C | ? | -10.9 | / | 5.8µM* | -97.2* | -66.9*
C=CCOC(=O)CCCCCCCC | 7.3% | 23.7 | -0.1% | -7.1% | 8.7 | 17.5
COc1cccc(NC(=O)CCc2nc(-c3ccccc3F)no2)c1 | ? | 0.0 | -2.2% | ? | -1.6 | 17.4
